PubChem BioAssay AID540333 (Southern Research Specialized Biocontainment Screening …, 2011)
Out of some 10,000 compounds screened, about 320 (3.2%) were called active. Rule as the data show it: active = CPE inhibition mostly above about 9.1% (no sharp cut-off); inactive = mostly below about 7.2%. Shown is part of a subset that was picked to be rich in actives.

Test: Dengue virus cytopathic effect inhibitors, cell-based, CPE readout, HTS (AID 540333)
Details: Dengue virus CPE inhibition in host cells, at 20 µM; stronger effect = higher value
In the case of `COC(=O)c1c(NC(=O)C2C3CCC(O3)C2C(=O)O)sc2c1CCCCCC2` (stereo unspecified), the CPE inhibition is reported as 0.645% (inactive). For `CC12CCC(C(=O)N(c3cccc(Cl)c3)C1=O)C2(C)C` (stereo unspecified), the CPE inhibition was “inactive”. With `Cc1ccc(C(=O)c2ccccc2C(=O)OCC(=O)NCCc2ccccc2)cc1` the CPE inhibition was 1.41% (inactive). For `O=C1[C@H]2[C@@H](c3ccc(F)cc3)N3C(=O)N(c4ccc(Br)cc4)C(=O)[C@@]3(Cc3ccc(Cl)cc3)[C@H]2C(=O)N1C1CCCCC1`, the CPE inhibition was 46% (active). For `Cc1cccc(C)c1-n1c(C)cc(/C=N\NC(=O)CC(=O)NC2CCCCC2)c1C`, the CPE inhibition was 0.17% (inactive). For `CCNC(=S)N1CCN(CC(=O)Nc2ccc(Br)cc2)CC1`, the CPE inhibition was 2.06% (inactive). With `Cc1nn(-c2ccccc2)c(N2CCCC2)c1/C=N/NC(=O)c1cc(-c2ccccc2)nc2ccccc12` the CPE inhibition was 2.99% (inactive). With `CCOC(=O)CSc1ncnc2c1c(-c1ccccc1)cn2-c1ccc(OC)cc1` the CPE inhibition was 2.07% (inactive). With `Cc1ccc(C(C(=O)NC2CCCCC2)N(Cc2ccccc2)C(=O)Cc2c[nH]c3ccccc23)o1` (stereo unspecified) the CPE inhibition was 24.2% (active). For `CC(C)NC(=S)NC(=O)c1ccc(-c2ccccc2)cc1`, the CPE inhibition was 0.805% (inactive). For `O=C(Nc1nc(-c2ccc(-c3ccccc3)cc2)cs1)C1=COCCO1`, the CPE inhibition was 1.39% (inactive). For `COc1cc2c(cc1OC)CN(c1ccc([N+](=O)[O-])cc1C#N)CC2`, the CPE inhibition was 0.37% (inactive). In the case of `CCOc1ccc(-c2cn(-c3cccc(SC)c3)c(=O)[nH]2)cc1`, the CPE inhibition is reported as 0.42% (inactive). For `Cc1cc(C)c2c(c1)cc(C)c1nnc(SCC(=O)Nc3ccccc3N3CCOCC3)n12`, the CPE inhibition was “inactive”. For `CC1CCCCC1NC(=S)NC(=O)c1ccccc1Br` (stereo unspecified), the CPE inhibition was 0.915% (inactive). With `O=C(COc1ccccc1[N+](=O)[O-])N/N=C/c1cccs1` the CPE inhibition was “inactive”. For `Cc1ccc2c([N+](=O)[O-])cccc2n1`, the CPE inhibition was “inactive”. For `N#Cc1c(-c2ccc(Cl)cc2)c(C#N)c(=O)n(N)c1N`, the CPE inhibition was 0.43% (inactive). In the case of `O=C(CSc1nc2ccccc2s1)Nc1cc(S(=O)(=O)N2CCOCC2)ccc1O`, the CPE inhibition is reported as “inactive”. In the case of `CCC(OCC(O)CN1CCN(CCN2C(=O)c3cccc4cccc(c34)C2=O)CC1)c1ccccc1` (stereo unspecified), the CPE inhibition is reported as “inactive”. In the case of `O=S1(=O)CCC(NC(=S)N2CCCCC2)C1` (stereo unspecified), the CPE inhibition is reported as “inactive”.
